# Assay outcomes as filed in PubChem.
# Hits are enriched below; roughly 6% of the tested compounds scored in any of these assays.
# Tau fluor counter – counter-screen for tau fibril formation inhibitors; tau K18 P301L Alexa594 fluorescence, heparin fibrillization; Potency, µM (titrated, usually from 57.7 µM); actives 0.93% (n = 280,000); further: nearly all actives have a fitted effect of over 55% in size
#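 Human tau K18 P301L (15 uM unlabeled, 0.24 uM Alexa 594-labeled) in 100 mM sodium acetate pH 7 with 20 uM heparin, 6 hr at 37 C. ThT 30 uM added, 1 hr ambient; Alexa 594 FP and total fluorescence read at 555/632 nm.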
# VDR inh – blocks the human vitamin D receptor; P11473; VDR-SRC2-3 peptide fluorescence polarization, 2 h; Potency, µM, actives largely listed as inhibitors; actives 0.93% (n = 400,000); AID 504847
#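 Two reagent solutions held at 4 deg C in the dark were dispensed, compounds pinned at 23 nl, and the mixture incubated 2 h at room temperature. Read-out: fluorescence polarization of VDR–SRC2-3 peptide binding.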
# Tau fibril FP – blocks human tau fibril formation measured by polarization. P10636. K18 P301L tau heparin fibrillization, Alexa594 FP, 6 h. Potency, µM (doses to about 57.7 µM), usual class: inhibitors. actives 0.39% (n = 280,000). AID 1468; further: nearly all actives have a fitted effect of over 55% in size
# Target sequence (P10636 561-689 P618L limits assumed): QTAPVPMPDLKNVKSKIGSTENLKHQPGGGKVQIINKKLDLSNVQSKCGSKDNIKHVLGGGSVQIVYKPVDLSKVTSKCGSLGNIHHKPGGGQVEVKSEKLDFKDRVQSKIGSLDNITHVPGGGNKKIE
#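 Human K18 P301L fragment (15 uM unlabeled plus 0.24 uM Alexa 594-labeled) in 100 mM sodium acetate pH 7 with compound, aggregation induced by 20 uM heparin for 6 hr at 37 C. ThT (30 uM) added for 1 hr, then Alexa 594 FP read.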
# Tau fibril ThT – inhibitors of human tau fibril formation, thioflavin T binding. P10636. recombinant tau K18 P301L (four-repeat tau fragment), heparin-induced fibrillization, ThT fluorescence. Potency, µM (top dose mostly 57.4 µM), most hits filed as inhibitors. actives 2.1% (n = 270,000). AID 1460; further: nearly all actives have a fitted effect of over 55% in size
#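 Tau K18 P301L fragment (15 uM unlabeled plus 0.24 uM Alexa 594-labeled) in 100 mM sodium acetate pH 7 with compound, fibrillization induced by 20 uM heparin for 6 hr at 37 C. Thioflavin T (30 uM) added, fluorescence read after 1 hr (ex 450, em 510 nm).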
# PLK1 PBD inh – inhibitors of human PLK1 polo-box domain binding; actives 2.8% (n = 360,000); AID 720504; Potency, µM, usual class: inhibitors; Plk1 PBD binding of FITC phosphopeptide, fluorescence polarization; further: series mostly up to about 57 µM; nearly all actives have a fitted effect of over 65% in size
# Target sequence (P53350 whole entry, looked up, the tested form may be a part): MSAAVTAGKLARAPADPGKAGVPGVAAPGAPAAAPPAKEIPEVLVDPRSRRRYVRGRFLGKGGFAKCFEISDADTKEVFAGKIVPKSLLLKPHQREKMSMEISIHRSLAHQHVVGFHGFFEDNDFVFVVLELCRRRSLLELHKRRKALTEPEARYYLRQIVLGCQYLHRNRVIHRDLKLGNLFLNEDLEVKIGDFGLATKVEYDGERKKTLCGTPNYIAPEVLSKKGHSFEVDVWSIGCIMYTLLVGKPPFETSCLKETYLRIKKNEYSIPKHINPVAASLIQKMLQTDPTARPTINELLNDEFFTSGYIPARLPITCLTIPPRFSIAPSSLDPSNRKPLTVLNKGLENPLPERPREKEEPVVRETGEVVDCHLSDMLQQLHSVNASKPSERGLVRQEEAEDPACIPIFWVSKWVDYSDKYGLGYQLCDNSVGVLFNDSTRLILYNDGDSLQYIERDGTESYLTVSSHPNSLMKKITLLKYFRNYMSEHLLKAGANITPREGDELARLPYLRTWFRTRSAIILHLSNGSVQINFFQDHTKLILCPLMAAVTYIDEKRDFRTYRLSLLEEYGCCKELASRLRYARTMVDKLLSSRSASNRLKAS
# Sfp inh – blocks B. subtilis Sfp PPTase activity. Potency, µM, actives largely listed as inhibitors. AID 1490. Q9F4F7. Biochemical Sfp PPTase activity, qHTS. actives 3.5% (n = 310,000);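 further: the enzyme is Sfp with the accession as filed and its product quenches rhodamine fluorescence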
#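 Fluorescence-quenching assay: 15 nM Sfp-PPTase preincubated 15 min at room temperature with compound, then 5 uM rhodamine-CoA and 12.5 uM BHQ-2-labelled YbbR peptide added. Fluorescence (ex 525/em 598 nm) read at start and after 30 min; difference gives rate.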
# Hits are given with their value; i = inactive; ? = inconclusive; nt = no result shown; [ ] = another dose, or the depositor's remark. The call rests on the fitted dose curve; in most records, active means well fitted curve in the direction sought with a large enough effect; inconclusive means small, poorly fitted or top-dose-only effect, or another doubt; inactive means no such curve, though single readings can be large; an effect the other way counts as inactive or inconclusive.
SMILES,Tau fluor counter,VDR inh,Tau fibril FP,Tau fibril ThT,PLK1 PBD inh,Sfp inh
Clc1ccc(-c2cc3ccccc3nc2N2CCOCC2)cc1,i,?,i,i,15µM,i
c1ccc(CNc2ncnc3ccc(-c4cccnc4)cc23)cc1,nt,28.2µM,nt,nt,nt,i
COc1cc(-c2nnn(CC(=O)Nc3ccc(OC(F)(F)F)cc3)n2)cc(OC)c1OC,?,i,17.8µM,i,nt,nt
S=c1[nH]c(-c2ccccc2)cn1/N=C/c1cccs1,i,i,i,?,i,?
CCOc1cccc(C(=O)Nc2c(C(=O)c3ccc(OC)cc3)oc3ccccc23)c1,?,i,?,i,nt,nt
COc1cc([N+](=O)[O-])cc(/C=N/NC(=O)c2ccc(NC(=O)c3ccc(C)cc3)cc2)c1O,?,i,i,2µM,i,i
COCCN=c1scc(-c2ccccc2)n1/N=C/c1c[nH]c2ccccc12,10µM[quencher],i,?,13µM,i,i
CCC1=C2CC[C@H]3C(=O)N(CC(=O)OC)C(=O)[C@H]3[C@H]2[C@@]2(Cc3ccccc3)C(=NCCOC)OC(=O)N2C1=O,i,nt,i,i,nt,i
Cc1cc(C)n(CC(=O)N/N=C/c2ccccn2)n1,i,i,i,i,i,18µM
Cc1ccc(CNC(=O)[C@H](C)[C@H]2C[C@]2(C)[C@H](NC(=O)OCc2ccccc2)c2ccccc2)o1,i,i,i,?,i,50µM
CC(=O)OC[C@@H]1CN(Cc2ccccc2)C[C@H](n2cnc3c(NCC(C)C)ncnc32)O1,nt,nt,nt,nt,i,nt
Clc1cccc(-n2ncc3c(Nc4ccc5c(c4)OCCO5)ncnc32)c1,6.3µM[quencher],i,?,?,nt,nt
COc1ccc(NN=Nc2nc3c([nH]2)c(=O)n(C)c(=O)n3C)cc1,?,?,?,25µM,4.7µM,16µM
Cc1ccc(S(=O)(=O)c2c(Nc3cc(C)ccc3C)sc(C(=O)c3ccc4c(c3)OCO4)c2N)cc1,i,i,i,i,nt,nt
c1ccc(Oc2c3ccccc3nc3ccccc23)cc1,i,45µM,i,?,i,i
Cc1ccccc1NC(=O)CN1C(=O)C2C3CC(C(Br)C3Br)C2C1=O (stereo not drawn),i,79µM,?,i,4.7µM,56µM
Cc1n[nH]c(C)c1N=Nc1ccc(Br)cc1,i,i,i,11.2µM,i,i
CCCCC(=O)NC(c1ccc(N(C)C)cc1)c1ccc2cccnc2c1O (stereo not drawn),nt,i,nt,nt,27µM,i
O=C(Cn1c(=O)sc2ccccc21)Nc1ccc(O)cc1,i,i,i,i,i,79µM
O=C1ON=C(c2ccccc2)/C1=C\c1ccco1,i,?,i,?,9.5µM,14µM
CCOC(=O)C1Nc2ccc(C(F)(F)F)cc2C2c3ccccc3CC12 (stereo not drawn),nt,50.1µM,nt,nt,i,nt
CC1(C)CC(Cc2ccc(C(F)(F)F)cn2)N(C(=O)OC(C)(C)C)C1 (stereo not drawn),nt,nt,nt,nt,i,nt
O=c1oc(-c2ccccc2)cc(Cl)c1Cl,nt,i,nt,nt,10.6µM,i
O=C(CSc1nnc(-c2ccco2)n1Cc1ccccc1)c1ccccc1,i,i,i,i,i,56.2µM
CN(O)/C=C/C(=O)c1ccc(Br)cc1,i,i,i,?,27µM,i
SMILES,Tau fluor counter,VDR inh,Tau fibril FP,Tau fibril ThT,PLK1 PBD inh,Sfp inh
O=C(NC1c2ccccc2-c2ccccc21)c1ccco1,i,i,i,i,21µM,i
CCC1=C2CC[C@H]3C(=O)N(CC)C(=O)[C@H]3[C@H]2[C@@]2(Cc3ccccc3)C(=O)N(CC3CC3)C(=O)N2C1=O,i,nt,i,i,nt,i
Cn1cccc1C(=O)N1CCC2(CCCN(Cc3nccs3)C2)CC1,nt,i,nt,nt,nt,i
CN1/C(=C/c2cccc[n+]2CCO)Sc2ccccc21,nt,i,nt,nt,i,i
Nc1c(C(=O)NC2CCCC2)c2nc3ccccc3nc2n1N,i,i,i,?,i,31.6µM
Oc1ccc(-c2nc(-c3ccc(O)c(O)c3)cs2)cc1,12.6µM[quencher],i,i,3.16µM,i,79.4µM
Cc1ccc(-c2nnc(C3CCN(S(=O)(=O)c4ccc(C)c(C)c4)CC3)o2)cc1,i,i,i,?,nt,nt
COc1ccc(C(=S)N2CCCCCC2)cc1,i,?,?,?,27µM,i
COc1ccc2c(c1)CCCC2NS(=O)(=O)OCC(Cl)(Cl)Cl (stereo not drawn),nt,i,nt,nt,i,i
CCOCCCNC(=O)NC(CCC(C)C)c1c(-n2cccc2)sc2c1CCN(C)C2 (stereo not drawn),i,i,i,i,nt,nt
O=C(Nc1ccc2c(c1)OCO2)c1ccc(Br)o1,i,i,i,?,i,i
Nc1ccc2c(c1)OC1(CCCC1)O2,?,79µM,i,13µM,i,i
CC1=CC2=NC(=O)/C(=C\c3cccn3CCOc3ccccc3C)C(=N)N2O1,?,i,?,?,27µM,i
CCC(c1c(C)n(C)n(-c2ccccc2)c1=O)c1c(C)n(C)n(-c2ccccc2)c1=O,i,i,i,i,i,i
Cc1cnc(CNc2nc(-c3ccccc3C(F)(F)F)nc3ccccc23)cn1,nt,i,nt,nt,nt,i
CC(Sc1nc(N)c2c3c(sc2n1)CSC(C)(C)C3)C(=O)Nc1ccccc1 (stereo not drawn),i,39.8µM,i,i,8.44µM,i
CCOC(=O)N1CCC(NC(=O)c2ccc3c(c2)N(Cc2cc(C)ccc2C)C(=O)c2ccccc2S3(=O)=O)CC1,i,i,i,i,nt,nt
Cc1ccc(/C=N/n2cnc3sc4c(c3c2=O)CCCC4)o1,i,i,i,i,i,i
CCc1nc2ccc(C(=O)NCc3ccc4c(c3)OCO4)cn2c1N(C)Cc1cccs1,nt,nt,nt,nt,i,nt
N#Cc1cc2c(N)c(C(=O)Nc3ccccc3)sc2nc1N,?,nt,i,7.94µM,nt,i
COc1cccc(-c2nccc(-n3ccnc3)n2)c1,i,i,i,?,nt,i
O=C(O)CCN1C(=O)/C(=C2\C(=O)N(Cc3ccccc3Cl)c3ccccc32)SC1=S,nt,nt,nt,nt,nt,i
OCC1CCCCN1C(=S)NCc1ccco1 (stereo not drawn),i,i,i,i,i,50.1µM
O=C(COc1ccc(C(=S)N2CCOCC2)cc1Cl)Nc1ccccc1Cl,i,i,i,i,?,20µM
CN(Cc1ccccc1)c1nc2c(S(=O)(=O)c3ccccc3)nnn2c2ccsc12,i,i,i,i,nt,nt
CS(=O)(=O)n1nc(OC(=O)c2cc(Br)ccc2Cl)cc1N,i,?,?,?,11µM,?
CCCCC1=CC2=C(OC(C)=O)C(=O)C(C)(OC(=O)c3ccc(Cl)nc3)C(=O)C2=CO1 (stereo not drawn),?,?,?,22µM,nt,i
CCOC1=C2[C@@H](CN(S(=O)(=O)c3ccc(C)cc3)[C@H]2c2ccccc2Cl)[C@H]2C(=O)NC(=O)[C@H]2C1,nt,nt,nt,nt,i,nt
COc1cccc(NC(=O)C(NCC2CCCCC2)c2ccccc2)c1 (stereo not drawn),i,i,i,i,i,50µM
COc1ccc(C(=O)N/N=C(/C)c2ccc(N3CCCCC3)cc2)cc1,i,?,i,?,30µM,i
